Activity calls are given as the source filed them. The calls were made as follows: active = hit-call score of the fitted dose curve at least 0.9, where 1 is the maximum; inactive = score below 0.9.
test: CCTE_Shafer_MEA_acute_per_network_burst_spike_number_mean: CCTE's Neural Acute Assay for Average Number of Spikes in a Network Burst, Shafer Lab (AID 2284019)
Description: CCTE_Shafer_MEA_acute assay is conducted using Axion Biosystems 48 well microelectrode array (MEA) plates and Maestro recording system. Each well of the MEA plate contains a grid of 16 microelectrodes embedded in the culture surface. Electrically active cells, such as neurons, can be cultured over the electrodes, and electrical activity in these cells can be recorded extracellularly. The spontaneous firing of neurons is captured from each electrode on a microsecond timescale providing both temporally and spatially precise data. […] The CCTE_Shafer_MEA_acute assay uses primary cultures of rat cortical neurons. As these cultures mature over time, neural networks develop functional activity and form cohesive networks in which electrical activity can be highly coordinated. Baseline 40-minute recordings are made on days post-plating 13 or 15, followed by a secondary 40-minute recording after chemical exposure.CCTE_Shafer_MEA_acute_per_network_burst_spike_number_mean is a component of the CCTE_Shafer_MEA_acute assay. It measures the average number of spikes (action potential firings) in a network burst (temporally-clustered group of spikes across multiple electrodes) as the total number of spikes in a network burst divided by the number of network bursts during a recording in a microelectrode array (MEA) using Axion Biosystems Maestro 768 channel amplifier with the AxIS adaptive spike detector. The recordings before and after chemical treatment are used to calculate a percent change in the mean number of spikes in a network burst in each well.Data from the assay component CCTE_Shafer_MEA_acute_per_network_burst_spike_number_mean was analyzed into 1 assay endpoint. This assay endpoint, CCTE_Shafer_MEA_acute_per_network_burst_spike_number_mean, was analyzed in the negative analysis fitting direction relative to DMSO as the negative control and baseline of activity. Using a type of functional reporter, gain or loss-of-signal activity can be used to understand electrical activity.
Spontaneous activity in the cortical cultures was recorded using an Axion Biosystems Maestro 768 channel amplifier and Axion Integrated Studios (AxIS) v1.8 (or later) software. The amplifier recorded from all channels simultaneously (gain = 1200 x; sampling rate = 12.5 kHz/channel): raw signals were filtered with a Butterworth band-pass filter (300-5000 Hz), which filters out slower local field potentials leaving only fast potentials, i.e., "spikes", arising from extracellular currents associated with action potentials (Pine 2006; Wheeler and Nam 2011). On-line spike detection of filtered signals was conducted with the AxIS adaptive spike detector, using a threshold of 8x the root mean squared (rms) noise on each channel. Any electrodes with rms noise levels greater than 5 uV were grounded (e.g., no data were recorded). Once grounded, an electrode was grounded for the duration of the experiment. All recordings were conducted at 37 C. Wells were deemed usable if on the day of the exposure >/= 10 electrodes were active (defined as >/= 5 spikes/min). On DIV 13 or 15, a minimum of three wells from one cortical culture preparation were treated with each compound (0.03-40 uM). Prior to recording baseline activity, each mwMEA plate was placed in the Maestro at 37 C and allowed to sit for 20 min while firing rates stabilized. Baseline activity (40 min) was recorded before the addition of each compound. An additional 40 min of spontaneous activity was recorded in the presence of each compound. Changes in network parameters relative to baseline were assessed following compound treatment.

Structure (SMILES)	outcome	AC50
COc1cc(C(C)C)c2c(c1)S(=O)(=O)N(COc1cc(=O)n3cccc(OCCN4CCCCC4)c3n1)C2=O	inactive	–
c1ccc(C(O[C@@H]2CCCN(CCc3ccc4c(c3)OCO4)C2)c2ccccc2)cc1	–	4.49 µM (active)
c1ccc2cc3ccccc3cc2c1	inactive	–
CC[C@H](C)C(=O)O[C@H]1C[C@H](O)C=C2C=C[C@H](C)[C@H](CC[C@@H](O)C[C@@H](O)CC(=O)O)[C@H]21	inactive	–
CCCCCCCC/C=C\CCCCCCCC(=O)OC[C@@H](O)[C@H]1OC[C@H](O)[C@H]1O	inactive	–
Cc1ncc([C@@H](CCCCCCc2ccc3c(n2)NCCC3)CC(=O)O)cn1	inactive	–
OCc1ccccc1	inactive	–
CCCc1ccccc1	inactive	–
Cn1c(=O)c2[nH]cnc2n(C)c1=O	inactive	–
CCCCC(CC)C(=O)OCCOCCOCCOC(=O)C(CC)CCCC (stereo not drawn)	inactive	–
CCCCCCCC1CCC(=O)O1 (stereo not drawn)	inactive	–
C=CCc1cc(S(=O)(=O)c2ccc(O)c(CC=C)c2)ccc1O	inactive	–
O=S(=O)(O)c1ccc(N=Nc2c(O)ccc3cc(S(=O)(=O)O)ccc23)cc1	inactive	–
COc1cc2c(c(OC)c1OC)-c1ccc(OC)c(=O)cc1[C@@H](NC(C)=O)CC2	inactive	–
COCc1nnc(-c2ccc[n+]([O-])c2)n1-c1c(Cl)c(Cl)cc2[nH]c(=O)c(=O)[nH]c12	–	4.76 µM (active)
CC(C)C(=O)Nc1ccc([N+](=O)[O-])c(C(F)(F)F)c1	inactive	–
CCc1ccc(O)c(C(C)(C)C)c1	–	35.3 µM (active)
OC(CCl)CCl	inactive	–

Reference: PubChem BioAssay (EPA / NIEHS)
